In this experiment the target is HMG-CoA reductase [Enterococcus faecalis] (UniProt Q9FD70). Put plainly: inhibitors of E. faecalis class II HMGR, confirmation, biochemical, Enterococcus faecalis (AID 1233).

Consider nine compounds from PubChem BioAssay AID1233 (SRMLSC, 2008).

Potency and affinity values are given separately. Activity calls are given as the source filed them.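 The calls were made as follows: active = a dose-response curve fit returns a half-maximal inhibitory concentration, extrapolated values included; inactive = the fit returns no such concentration.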

Take `Cc1ccc(S(=O)(=O)N(C)C)cc1NC(=O)COC(=O)CCC(=O)c1cccs1`: the outcome was inactive.

`CCOc1ccc(S(=O)(=O)N(C)CCO)cc1-c1nc2c(C(C)(C)C)nn(C)c2c(=O)[nH]1`: the outcome was inactive.

On to `O=C(NCC1CCCO1)c1ccc(Cl)c(F)c1F` (centres undefined), for which the compound was classed as inactive.

As to `CCOC(=O)c1c(C)oc2c1c(C=NCCO)c(O)c1ccccc12`, the compound was called inactive.

With `COc1ccccc1C(=O)N/C(=C/c1ccc(Br)cc1)C(=O)NCC(=O)O`, the result was inactive.

For the compound `COc1ccc(Cl)cc1NC(=O)CN(c1ccccc1)S(=O)(=O)N(C)C`, the result was inactive.

Consider `O=C(CCc1nc2ccccc2c(=O)[nH]1)N1CCN(C/C=C/c2ccccc2)CC1`, for which the result was inactive.

`Cc1ccc(Cl)cc1NC(=O)COC(=O)C12CC3CC(CC(C3)C1)C2`: the call was inactive.

Turning to `CCOC(=O)/C(C#N)=C/c1ccc(SC)cc1`, the result was inactive.
